In publication PMC4552634, “A New Set of Chemical Starting Points with Plasmodium falciparum Transmission-Blocking Potential for Antimalarial Drug Discovery” (PLoS ONE, 2015):
Among all 13,000 compounds or so, about 3,200 (25%) showed an effect of 50% or more. The list shows a part of the results.

system: P. falciparum stage V gametocytes; parameters: BacTiter-Glo ATP luminescence viability of purified stage V gametocytes in 384-well plates, per cent inhibition versus DMSO; conditions: 48 h, 5 µM; inhibitor

| Compound | % Inhibition |
| --- | --- |
| COc1ccc(/C=C/C(=O)N2CCc3cc4nccc(N5CCN6CCC[C@H]6C5)c4cc32)cc1 [TCMDC-140046] | -29.41% |
| CC1CCCCN1CCCNc1nc(NCc2ccccc2)c2ccccc2n1 (stereo not drawn) [TCMDC-137771] | 108.4% |
| OC(CN1c2ccccc2Sc2ccccc21)CN(C1CCCCC1)C1CCCCC1 (stereo not drawn) [TCMDC-125553] | 51.78% |
| O=C(NCCN1CCCC1)c1ccc(-c2ccc(-c3nc4ccccc4[nH]3)s2)cc1 [TCMDC-132314] | 24.13% |
| CC(C)(C)c1ccc(CNC(=O)c2cc(CNC3CCNCC3)ccc2O)cc1 [TCMDC-140775] | 70.98% |
| Cc1cccc(OC2CCN(c3ncc(C(=O)NCCCN4CCCC4=O)cc3Cl)CC2)c1 [TCMDC-134057] | 81.53% |
| Cc1cc(=O)c(-c2ccc(Oc3ccc(F)cc3)cc2)c(C)[nH]1 [TCMDC-137535] | 37.78% |
| Cc1cccc(OCC2CCN(c3ncc(C(=O)NC4CC4)cc3Cl)CC2)c1 [TCMDC-134058] | 0.6256% |
| COc1ccc(O)c(C(=O)c2cnc3c(c2)c(-c2ccc(F)cc2)c(C#N)c(=O)n3C)c1 [TCMDC-124509] | -11.41% |
| CN(C)Cc1cccc(-c2ccc(Nc3nccc(NCC(O)c4ccccc4)n3)cc2)c1 (centres unmarked) [TCMDC-136470] | 73.29% |
| COc1ccc2nccc([C@@H](O)CN3CCC(NCC(O)Cc4ccccc4)CC3)c2c1 (stereo partly drawn) [TCMDC-140702] | 11.24% |
| CCc1ccc(C2CCN(CCCCNC(=O)c3ccc(-c4ccc(C(F)(F)F)cc4)cc3)CC2)c(OCCO)c1 [TCMDC-138761] | 105.9% |
| CCc1cc(NC(=O)Nc2ccnc3ccccc23)ccc1OC [TCMDC-139354] | 1.366% |
| c1cc(C2=NC3CCCCC3N2)ccc1OCCCCCOc1ccc(C2=NC3CCCCC3N2)cc1 (centres unmarked) [TCMDC-137802] | 132.6% |
| CCCCOC(=O)C1=C(C)NC2=C(C(=O)CC(c3ccc(OC)c(OC)c3)C2)C1c1ccc(O)cc1 (stereo not drawn) [TCMDC-125635] | 28.36% |
| O=C(C=Cc1ccccc1)Nc1ccc(C#CC=Cc2ccc(NC(=O)C=Cc3ccccc3)cc2)cc1 [TCMDC-125718] | -11.21% |
| CCOc1cc(C)ccc1C1CCN(CCCCNC(=O)c2coc(-c3ccc(Cl)cc3)c2)CC1 [TCMDC-138530] | -52.9% |
| CC(C)c1ccc(NC(=O)Nc2ccc(Cn3ncc(N4CCCNCC4)c(Cl)c3=O)cc2)cc1 [TCMDC-133325] | -40.87% |
| CCn1c(Sc2ccc(C#N)c([N+](=O)[O-])c2)nnc1-c1ccc(Cl)cc1 [TCMDC-135597] | 65% |
| Cc1nc2nc(N)nc(N)c2c(C)c1Cc1cccc(C(N)=O)c1 [TCMDC-137643] | 17.6% |
| CCCn1cc2c(ccc3nc(N)nc(N)c32)n1 [TCMDC-137858] | 22.58% |
| O=C(Nc1cccc(-c2ccc(-c3nc4ccc(F)cc4[nH]3)cc2)c1)c1ccoc1 [TCMDC-136843] | -15.37% |
| CC(C)c1ccc(N2CCN(CCCCNC(=O)c3ccc(NC(=O)c4cc(Cl)cc(Cl)c4)cc3)CC2)cc1 [TCMDC-138232] | -31.61% |
| Brc1ccsc1-c1nc(NCCC(c2ccccc2)c2ccccc2)no1 [TCMDC-134185] | 1.138% |

| Compound | % Inhibition |
| --- | --- |
| CC(=O)Nc1ccc(CN2Cc3ccc(NC(=O)Nc4ccc(Oc5ccccc5)cc4)cc3C2)s1 [TCMDC-141756] | -76.53% |
| COc1ccc2nccc([C@@H](O)CN3CCC(NCc4cc5oc(=O)[nH]c5cc4Cl)CC3)c2c1 [TCMDC-141121] | -3.584% |
| C[C@@H](CC1CCCCC1)NCc1cccc(NS(=O)(=O)c2ccc(O)c(-c3ccno3)c2)c1 [TCMDC-141485] | 41.65% |
| O=C(NCCCCN1CCC(c2c[nH]c3ccc(-c4ccccc4)cc23)CC1)c1ccc(-c2ccccc2)cc1 [TCMDC-139064] | 108.8% |
| CCCN1CCN(CCNC(=O)c2cccc(Nc3nccc(Nc4ccc(Oc5ccccc5)cc4)n3)c2)CC1 [TCMDC-138606] | -54.96% |
| Oc1ccc(CCNCCCCCNCCCc2ccc(Cl)cc2)cc1O [TCMDC-131279] | 112.4% |
| O=C(c1ccc(Cl)cc1Cl)N1CCCC(C(F)(F)F)C1 (centres unmarked) [TCMDC-123721] | 22.72% |
| O=C(/C=C/c1ccc(Cl)cc1)NCCCCCN1CCC(c2c[nH]c3ccccc23)CC1 [TCMDC-139234] | 97.27% |
| CCOC(=O)CNC(=O)N1CCN(C(=O)NCC(=O)OCC)CC1 [TCMDC-138998] | -3.887% |
| CCS[C@@H]1O[C@H](COC(=O)c2ccccc2)[C@H](OC(=O)c2ccccc2)[C@H](OC(=O)c2ccccc2)[C@H]1OC(=O)c1ccccc1 [TCMDC-137162] | 42.17% |
| COc1ccc(NC(=O)NC2CCN(CCCOc3ccnc4cc(Cl)ccc34)C2)cc1OC (stereo not drawn) [TCMDC-136148] | -28.4% |
| COc1ccc2nccc(N3CCC(NCCNCc4ccc5c(n4)NC(=O)CS5)C3)c2n1 (centres unmarked) [TCMDC-134649] | 67.81% |
| NCCCNc1ccc(-c2ccc(NC(=O)Nc3cc(C(F)(F)F)ccc3F)cc2)cn1 [TCMDC-133550] | 53.18% |
| CC1CCc2c(C(=O)N3CCc4ccccc4C3)csc2C1 (centres unmarked) [TCMDC-123624] | 13.04% |
| COc1ccc(CNC2CCN(C)CC2)cc1-c1ccc(S(=O)(=O)NCc2ccccc2)c(C)c1 [TCMDC-132480] | 85.24% |
| O=C(Cn1cc(C=C2SC(=NC3CCCC3)N(C3CCCC3)C2=O)c2ccccc21)N1CCCC1 [TCMDC-124810] | -5.018% |
| O=C(COc1ccc(F)cc1)NC1CCN(c2ccnc3cc(Cl)ccc23)C1 (centres unmarked) [TCMDC-133397] | -4.375% |
| CNCCNCc1cccc(-c2cccc(-c3nc4c(C)cccc4[nH]3)c2)c1 [TCMDC-132825] | 101.1% |
| COc1cc(NC2=NS(=O)(=O)c3cc(Cl)ccc3N2C)cc(OC)c1OC [TCMDC-134208] | 87.41% |
| Cc1cccc2[nH]c(-c3cccc(-c4ccc(NC(=O)c5ccc(=O)[nH]n5)cc4)c3)nc12 [TCMDC-137034] | -23.81% |
| O=C(Nc1ccc2c(c1)OCO2)c1cc(-c2cccnc2)cnc1NCc1ccc2c(c1)OCO2 [TCMDC-136698] | -17.08% |
| C=CCOC(=O)N1CCC(CNCc2ccc(-c3ccc(-c4nc5cc(C(F)(F)F)ccc5[nH]4)cc3)cc2)C1.O=C(O)C(F)(F)F (stereo not drawn) [TCMDC-133041] | -74.05% |
| CC1(C)N=C(N)N=C(N)N1OCCc1ccc(N)cc1 [TCMDC-131632] | 14.77% |
| C[C@@H](NC(=O)c1nn(-c2ccc(Cl)cc2)c(=O)c2ccccc12)C(C)(C)C [TCMDC-124772] | -4.584% |

| Compound | % Inhibition |
| --- | --- |
| CCOC(=O)[C@H](Cc1cc([N+](=O)[O-])c(Oc2ccc(OC)c(Cc3ccc(OC)c(C(C)C)c3)c2)c([N+](=O)[O-])c1)NC(=O)C(F)(F)F [TCMDC-139398] | 36.25% |
| N#Cc1ccc(N2CCN(Cc3ccc(-c4ccc(-c5nc6ccc(F)cc6[nH]5)s4)cc3)CC2)nc1 [TCMDC-133115] | -21.41% |
| COc1cccc(-c2cc3c(NCc4ccncc4)nccc3s2)c1 [TCMDC-135200] | -6.172% |
| CNCCNc1nccc(N2CCc3ncnc(Nc4ccc(OCc5cccc(F)c5)c(Cl)c4)c3C2)n1 [TCMDC-135478] | 99.42% |
| COc1ccc(-c2cncc3ccc(C(=O)NCc4ccncc4)nc23)cc1 [TCMDC-125411] | 51.25% |
| c1cncc(NCc2ccc(-c3cc4ccncc4cc3OC3CCNCC3)s2)c1 [TCMDC-134161] | 28.32% |
| N#Cc1ccc2[nH]cc(CN3CCC4(CC3)CN(CCNCc3ccccc3)C(=O)CO4)c2c1 [TCMDC-136734] | -19.1% |
| O=C(/C=C/c1ccc(Cl)c(Cl)c1)NCCCCCN1CCC(c2c[nH]c3cc(O)ccc23)CC1 [TCMDC-139282] | 10.47% |
| Cc1cc(NN=Cc2ccccc2F)c2cccc(C)c2n1 [TCMDC-142068] | -42.7% |
| N#CC1(c2ccccc2)CCN(c2nc(NCCCN3CCCC3=O)nc(N3CCCC4CCCCC43)n2)CC1 (centres unmarked) [TCMDC-139927] | -17.2% |
| O=C(/C=C/c1ccc(Cl)c(Cl)c1)NCCCCCN1CCC(C(=O)Nc2ccc(Cl)c(Cl)c2)CC1 [TCMDC-136124] | 40.37% |
| COc1cc2cc(C(=O)Nc3ccccc3)c(N)nc2cc1OC [TCMDC-123992] | 12.69% |
| Cc1cc2c(cc1C(F)(F)F)N(C(=O)Nc1cnc(OCCN(C)C)c(C(F)(F)F)c1)CC2 [TCMDC-139848] | 26.2% |
| CN(C)CCN(Cc1ccccc1-c1ccc(CNCCc2ccccc2)cc1)C(=O)c1ccccc1 [TCMDC-140532] | 112.9% |
| COc1ccc2nccc(NCC3(O)CCC(NCc4ccc5c(n4)NC(=O)CS5)CC3)c2n1 (centres unmarked) [TCMDC-134313] | 46.62% |
| CCOC(=O)c1ccc(N2CCN(CCCNC(=O)/C(=C/C=C/c3cc4cc(Cl)c(Cl)cc4[nH]3)OC)CC2)cc1 [TCMDC-139306] | -53.61% |
| Cc1cc(N2CCN(C)CC2)nc2ccc(NC(=O)c3cccc(N(C)C)c3)cc12 [TCMDC-124449] | 4.693% |
| CNS(=O)(=O)Cc1ccc(Nc2nccc(Nc3cccc4c3cnn4C(=O)Nc3ccccc3)n2)cc1 [TCMDC-136315] | 19.26% |
| O=C(Nc1ccon1)c1cc(-c2cccnc2)nc2ccc(Cl)cc12 [TCMDC-124360] | -4.584% |
| CN(C)c1cc(C(=O)N[C@@H](Cc2ccccc2)[C@H](O)CNC2CCCCC2)cc2[nH]ccc12 [TCMDC-136317] | -94.17% |
| Oc1ccc2c(c1CNC1CCCCC1)CCCC2 [TCMDC-137501] | 23.3% |
| Cl.c1ccc2c(Nc3ccc(Oc4ccc(Nc5c6ccccc6nc6ccccc56)cc4)cc3)c3ccccc3nc2c1 [TCMDC-124284] | 101.1% |
| Cc1cc(-c2cccc3c(NC(=O)N4CCc5cc6nccc(N7CCN8CCC[C@H]8C7)c6cc54)cccc23)cc(C)n1 [TCMDC-139794] | -14.58% |
